# Source: PubChem BioAssay
# Hits are enriched below; roughly 1.1% of the tested compounds scored in any of these assays.
# S1P2 ag = agonists of human S1P2 receptor. S1P2-expressing cell line, agonist reporter read-out. activation, % at 4.5 µM. actives 0.46% (n = 97,000). AID 729; in the data active = activation above about 16%;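 note: 0% = vehicle low control and 100% = maximal reference agonist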
# GALR2 ag = activates the human galanin receptor 2 | O43603 | GALR2-expressing cells, agonist activation read-out | activation, % (no concentration beside the values) | actives 0.48% (n = 140,000) | AID 803; in the data active = activation above about 5%, passing the limit was not always enough;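 note: 0% = vehicle buffer wells and 100% = reference agonist at full effect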
# Target sequence (O43603 whole entry, looked up): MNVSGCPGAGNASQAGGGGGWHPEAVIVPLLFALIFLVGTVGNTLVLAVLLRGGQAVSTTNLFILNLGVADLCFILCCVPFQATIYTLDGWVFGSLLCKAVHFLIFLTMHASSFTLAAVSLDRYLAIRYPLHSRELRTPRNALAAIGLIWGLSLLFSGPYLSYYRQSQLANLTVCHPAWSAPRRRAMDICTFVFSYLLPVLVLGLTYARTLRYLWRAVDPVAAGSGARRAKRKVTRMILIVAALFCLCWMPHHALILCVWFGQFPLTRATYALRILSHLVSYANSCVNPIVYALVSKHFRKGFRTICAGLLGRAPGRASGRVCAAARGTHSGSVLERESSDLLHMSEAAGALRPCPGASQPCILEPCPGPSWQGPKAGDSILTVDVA
# S1P2 blocker = blocks the human S1P2 receptor; cell-based S1P2 antagonist assay, inhibition at 5 uM; inhibition, % at 5 µM; actives 0.21% (n = 97,000); AID 736; in the data active = inhibition above about 45%;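 note: CRE beta-lactamase reporter cells expressing human S1P2 stimulated with S1P; 0% = agonist at EC80 alone and 100% = agonist plus reference antagonist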
# GALR2 antag = GALR2 (human) receptor antagonism; O43603; GALR2-expressing cells, antagonist mode; inhibition, % at 4 µM; actives 0.39% (n = 140,000);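 note: cells stimulated with galanin 1-16 at roughly its EC80; 0% = agonist challenge control and 100% = basal control without agonist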
# GALR2 blk conf = GALR2 (human) antagonism confirmed | shares compounds with GALR2 antag | GALR2-expressing cells, antagonist mode, inhibition | inhibition, % at 4 µM | actives 60% (n = 480) | AID 866;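 note: cells stimulated with galanin at about its EC80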
# BLA inhib ctr = inhibits beta-lactamase reporter in GALR2 antagonist counterscreen | shares compounds with GALR2 antag | CHO NFAT-BLA reporter, beta-lactamase FRET, thapsigargin-stimulated | inhibition, % at 4.2 µM | actives 36% (n = 480);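 active = inhibition above the mean inhibition across tested compounds plus 3 SD, cut at about 27% in these data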;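 note: 0% = 500 nM thapsigargin stimulated wells and 100% = unstimulated BSA only wells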
# Active calls of the source: *; . = no result given. Cut-off read from the data, not from the text of the source, unless noted: active = inhibition above about 27%; inactive = the rest.
SMILES,S1P2 ag,GALR2 ag,S1P2 blocker,GALR2 antag,GALR2 blk conf,BLA inhib ctr
CC(=O)c1cccc(NS(=O)(=O)c2ccc(N/C=C/C(=O)c3ccc(F)cc3)cc2)c1,.,0,.,3,.,.
CN(C)c1ccc(NC2=C(Cl)C(=O)c3ccccc3C2=O)cc1,.,0,.,41*,48*,9
c1ccc2c(c1)[nH]c1c(NCC3CCCO3)ncnc12 (stereo unspecified),-11,0,10,28*,27*,5
Cc1nn2cc(-c3ccc(-c4ccccc4)cc3)nc2s1,-8,-2,8,-30,.,.
Cc1ccccc1NC(=S)NC1(C)CCS(=O)(=O)C1 (stereo unspecified),.,0,.,7,.,.
CS(=O)(=O)NN1C(=O)c2ccccc2NC1c1c[nH]c2ccccc12 (stereo unspecified),.,-3,.,4,.,.
Cc1ccc(SC(C)C(=O)Nc2ccccc2C(=O)N2CCOCC2)cc1 (stereo unspecified),-3,-1,-10,32*,8,2
Cc1ccc(-c2cc(C(=O)OCC(=O)Nc3cc(C)on3)c3ccccc3n2)c(C)c1,-1,-2,-2,-2,.,.
CCCOC(=O)c1ccc(Oc2coc3c(CN(CC)CC)c(O)ccc3c2=O)cc1,.,0,.,1,.,.
COc1cc(OC)c(OC)cc1/C=C/C(=O)c1ccc(NS(=O)(=O)c2ccc(C)cc2)cc1,.,-1,.,31*,21,19
N#C/C(=C\c1ccc(Sc2ccc(Cl)cc2)o1)c1nc2ccccc2[nH]1,.,0,.,32*,35*,29*
Cc1ccc2nc(/C(C#N)=C\c3ccc(N4CCOCC4)o3)[nH]c2c1,0,0,-27,29*,23,6
CCOC(=O)Nc1ccc2c(c1)N(C(=O)CN1CCN(C)CC1)c1ccccc1S2,2,-1,-5,1,.,.
O=C(Nc1ccc(N2CCN(C(=O)c3ccccc3)CC2)c(Cl)c1)c1ccco1,-4,-2,16,12,.,.
O=C(Nc1ccc(Oc2ccc(NC(=O)C3CCCO3)cc2)cc1)C1CCCO1 (stereo unspecified),.,-1,.,-1,.,.
COc1ccc(C(=O)NCc2nnc(SCC(=O)N3CCc4ccccc43)n2CCc2ccccc2)cc1,.,-2,.,-3,.,.
CC1(C)NC(C)(C)C(O)(C(N)=O)C1=O (stereo unspecified),-1,-1,-4,-6,.,.
Oc1sc(C=Nc2ccccc2)c2ccccc12,-6,-2,32,39*,30*,28*
OCCn1c(Cl)nc2ccccc21,-2,-1,0,-4,.,.
CN(/N=C\c1ccc(O)c(O)c1)c1nc(-c2ccccc2)cc(-c2ccccc2)n1,.,0,.,47*,64*,81*
Cn1cccc1Cc1nnc(SCC(=O)Nc2ccc3c(c2)OCO3)n1-c1ccc(F)cc1,.,0,.,13,.,.
Cc1n[nH]c(C)c1N1C(=O)c2cccc3c(Br)ccc(c23)C1=O,-10,-1,74*,44*,28*,25
C#CCSc1nc(-c2ccccc2)cc(C(F)(F)F)c1C#N,-2,-1,-4,6,.,.
O=C(Oc1ccccc1/C=C\C(=O)c1cc2ccccc2o1)c1ccccc1,.,-1,.,27*,26,14
O=C(COC(=O)Cc1cccc(C(F)(F)F)c1)Nc1ccc2c(c1)OCCO2,.,-2,.,2,.,.
SMILES,S1P2 ag,GALR2 ag,S1P2 blocker,GALR2 antag,GALR2 blk conf,BLA inhib ctr
CC(=O)C(=Nc1ccccc1Cl)NNc1ccc(Cl)cc1,-4,-2,-31,28*,14,0
Cc1sc2ncnc(NCc3ccco3)c2c1C,-3,0,-9,6,.,.
Nc1nnnn1/N=C/C=C/c1ccccc1,.,-2,.,0,.,.
CCCNC(=O)CSc1nnc(-c2ccccc2Br)n1-c1cccc(C(F)(F)F)c1,.,-2,.,-4,.,.
Cc1c(/C=N\NC(=O)c2ccc([N+](=O)[O-])cc2)cnn1C,.,-1,.,9,.,.
O=C(Cn1nnc(-c2cccs2)n1)N1c2ccccc2Sc2ccc(C(F)(F)F)cc21,-12,-3,20,1,.,.
COc1ccccc1NC(=O)c1[nH]c(C)c(C(C)=O)c1C,-5,-2,7,28*,33*,10
CC(=O)N1CCc2cc(S(=O)(=O)NC(Cc3ccccc3)C(=O)Nc3cc(C)ccn3)ccc21 (stereo unspecified),-7,-2,-2,29*,3,3
CC(C(=O)O)N1C(=O)C2C3CC(C2C1=O)C1C(c2ccccc2)c2sc(=O)[nH]c2SC31 (stereo unspecified),.,-1,.,-9,.,.
O=S(=O)(/C(=C/c1ccc(C(F)(F)F)cc1)c1nc2ccccc2[nH]1)c1ccccc1,.,2,.,38*,51*,45*
CC(C)Nc1ncnc2ccc(Br)cc12,.,-2,.,38*,36*,21
